The values below come from PubChem BioAssay (Tox21).

Inconclusive results are not listed. Active and inactive are the calls of the source. Calls come from the whole dose curve; as a rule, active = well fitted cell-killing curve with a large enough effect in the repeat runs; inconclusive = weak or mixed curves, or effect the other way; inactive = flat fitted curve, though single readings scatter.

The nature of this assay: qHTS assay to identify small molecule antagonists of the androgen receptor (AR) signaling pathway using the MDA cell line in the presence of 0.5 nM R1881 - cell viability counter screen (AID 1259242). Note: nearly all actives have a fitted effect of over 45% in size. The settings on record: MDA-kb2 viability, CellTiter-Fluor protease fluorescence, 16 h; series mostly up to 92.4 µM. The text has this: U.S. Tox21 Program National Center for Advancing Translational Sciences [NCATS] NIH Chemical Genomics Center [NCGC] U.S. Environmental Protection Agency [EPA] National Institutes of Environmental Health Sciences [NIEHS] National Toxicology Program [NTP] U.S. Food and Drug Administration [FDA] Tox21 Assay Overview: Androgen receptor (AR) is an important member of the nuclear receptor family. Its signaling plays a critical role in AR-dependent prostate cancer and other androgen related diseases. Considerable attention has been given in the past decades to develop methods to study and screen for the environmental chemicals that have the potential to interfere with metabolic homeostasis, reproduction, developmental and behavioral functions. Therefore AR binding assay for screening androgen antagonists can be used to identify potential endocrine disruptors. MDA-kb2 cells (from ATCC, deposited by Wilson et al.) were used to screen for AR inhibitors against Tox21 compound libraries. These cells are human breast carcinoma cells that were stably transfected with a luciferase reporter gene under control of the MMTV promoter that contains response elements for both androgen receptor (AR) and glucocorticoid receptor (GR). The current screening for identification of AR inhibitors against Tox21 libraries used lower concentration of (0.5 nM) R1881 as a stimulator. The cytotoxicity of the Tox21 compound libraries against MDA-kb2 cell line was tested by measuring live-cell protease activity using CellTiter-Fluor assay in the same wells.
Tox21 Assay Protocol Summary: MDA-kb2 cells (cells cultured without CO2) were dispensed at 3,000 cells/well in 4 uL of culture medium into white wall/solid-bottom 1536-well plates (Corning Life Sciences, Corning, NY) using a Multidrop Combi (ThermoFisher Scientific, Waltham, MA) dispenser. After the assay plates were incubated at a 37C and 0% CO2 for 5 hr, 23 nL of compounds dissolved in DMSO, positive controls or DMSO only was transferred to the assay plate by a Pintool station (Kalypsys, San Diego, CA). The transfer of compounds was followed by the addition of 1 uL of 0.5 nM (final concentration) agonist (R1881)/culture medium using a Flying Reagent Dispenser (FRD, Aurora Discovery, San Diego, CA). The plates were incubated at 37C and 0% CO2 for 16 hr. For cytotoxicity assay, 1 uL of CellTiter-Fluor reagent (Promega Corporation, Madison, WI) was added to each well using the FRD and after 30 min incubation at 37C and 0% CO2, The fluorescence intensity was measured using ViewLux plate reader (PerkinElmer, Shelton, CT).
On the technique in general: qHTS replaces the single test concentration by a dilution series.
Consider `CN1C(CCl)Nc2cc(Cl)c(S(N)(=O)=O)cc2S1(=O)=O` (stereo not given), for which the result was inactive. To `CC(=O)c1ccc2ccc3ccccc3c2c1` belongs “inactive”; to `Nc1nc(Cl)cc(Cl)n1`, “inactive”. The value for `CC(=O)c1ccc(O)c(C(N)=O)c1` was “inactive”; that for `CCCCCCC(O)CO` (stereo not given) was “inactive”; that for `N#Cc1ccccc1C#N` was “inactive”. Regarding `C[C@]12C=CC(=O)C=C1[C@@H](F)C[C@@H]1[C@@H]2[C@@H](O)C[C@@]2(C)[C@H]1CC[C@]2(O)C(=O)CO`, the outcome was inactive.

In the case of `Cc1cc(O)c(Cl)cc1C`, the result was inactive. To `Cc1ccc2cccnc2c1` belongs “inactive”; to `CCC(=O)OCCOc1ccccc1`, “inactive”. The value for `Nc1cc(S(=O)(=O)O)ccc1O` was “inactive”; that for `CCCCC(CC)COC(=O)CC#N` (stereo not given) was “inactive”. To `Cc1ccc(O)c([N+](=O)[O-])c1` belongs “inactive”; to `CCOCCOCCOC(C)=O`, “inactive”; to `CC(C)(C)OC=O`, “inactive”.

For `CC1=C(O)C(=O)CO1`, the outcome was inactive. To `Nc1ccc(C(=O)NCC(=O)O)cc1` belongs “inactive”; to `Cc1ccccc1OCC(=O)O`, “inactive”; to `C[C@@H]1CCC[C@H](C)N1CCCC(O)(c1ccccc1)c1ccccn1` (stereo not given in full), “inactive”. Regarding `Cc1ccc(OC(=O)CC(C)C)cc1`, the outcome was inactive. To `Cc1cc(=O)oc2cc(O[C@@H]3SC[C@@H](O)[C@H](O)[C@H]3O)ccc12` belongs “inactive”; to `C=CCN(CC=C)CC=C`, “inactive”. In the case of `N=C(N)S(=O)O`, the result was inactive. To `CC(=O)OC1CCC(C(C)(C)C)CC1` (stereo not given) belongs “inactive”; to `CC1(C)CC(N)CC(C)(C)N1`, “inactive”. The value for `CCCCCCCC(=O)N(C)C` was “inactive”; that for `C/C=C/C(=O)CCCC` was “inactive”.

`O=C(O)COc1ccc2ccccc2c1`: the result was inactive. To `C/C(Cl)=C/CCl` belongs “inactive”; to `CCO[Si](CC(C)C)(OCC)OCC`, “inactive”. The value for `CCCC(=O)CC` was “inactive”. With `COC(=O)c1ccc(C(=O)O)cc1`, the outcome was inactive. Consider `O=C(O)CCCCCCCCCC(=O)O`, for which the outcome was inactive. Regarding `CCCCN1C(=O)c2ccccc2C1=O`, the result was inactive. To `C/C=C(\C)C(=O)OC/C=C(\C)CCC=C(C)C` belongs “inactive”; to `Clc1cc(Cl)c(Cl)c(Cl)c1Cl`, “inactive”; to `CN(C)CCc1c[nH]c2ccc(C[C@H]3COC(=O)N3)cc12`, “inactive”.

As for `CCCCCCC(=O)c1ccccc1`, the result was inactive. As for `CCO/C=C1\N=C(c2ccccc2)OC1=O`, the result was inactive. The value for `C=COCCCCO` was “inactive”.
